PubChem BioAssay
Active and inactive are the calls of the source.

Key:
Albumin (Bos taurus) = Albumin (Bos taurus) (UniProt P02769); assay: bovine serum albumin binders on microarray, profiling panel, artefact control for SMM control protein annotation, biochemical, small-molecule microarray, Alexa647 label, 635/667 nm fluorescence (AID 1118); details: BSA-A647 binding, fluorescence 635 nm, higher = more signal;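 also: score merges 667 nm emission intensity and signal-to-noise per printed compound spot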
[1] = small-molecule microarray binders of probe aXIP, primary screen, biochemical, NeuroSMM set, 635/667 nm fluorescence (AID 1119); details: higher = more signal, called active from +8 up or from −8 down;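 also: probe is the protein aXip251-270 applied at 1 µg/mL to compound-printed slides; binding of probe to printed compounds measured as 667 nm fluorescence plus signal to noise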
[2] = small-molecule binders of probe aNOTCH3, primary screen, biochemical, small-molecule microarray, 635/667 nm fluorescence (AID 1120); details: higher = more signal;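 also: probe is a biotin-tagged antibody raised against NOTCH3 rather than NOTCH3 protein; score merges spot fluorescence near 667 nm with spot signal to noise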
[3] = small-molecule binders of probe aNOTCH2, primary screen, biochemical, small-molecule microarray, 635/667 nm fluorescence (AID 1121); details: higher = more signal;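 also: score merges feature fluorescence read at 667 nm with its signal to noise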
[4] = target: Carbonic anhydrase 2 (Homo sapiens) (UniProt P00918); assay: CAII small-molecule binders, profiling panel, biochemical, small-molecule microarray, Alexa647-labelled CAII (AID 1122); details: CAII-A647 binding fluorescence, higher = more signal
[5] = COS7 lysate on small-molecule microarray, probe aHis, 635 nm (AID 1123); details: COS7 cell lysate, fluorescence, higher = more signal;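 also: z-score combines 667nm fluorescence intensity with signal-to-noise per printed compound spot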
[6] = compound binding in COS7 lysate, probe aLAP1, primary screen, cell lysate, small-molecule microarray (AID 1124); details: probe aLAP1, fluorescence, higher = more signal;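 also: lysate comes from COS7 cells expressing LAP1 and is applied at 0.3 µg/mL; score merges spot fluorescence near 667 nm with signal-to-noise over triplicate slides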
Sam68 (KHDRBS1) = assay: Sam68 small-molecule binders, primary screen, biochemical, small-molecule microarray, 635 nm fluorescence (AID 1125); details: small-molecule microarray binding, higher = more signal;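 also: score merges 667 nm channel intensity with signal to noise over triplicate slides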
[7] = system: Chordin-like protein 2 (CHRDL2); assay: CHRDL2 small-molecule binders, primary screen, biochemical, small-molecule microarray, 635 nm fluorescence (AID 1126); details: small-molecule microarray binding, fluorescence 635 nm; higher = more signal;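 also: printed compound slides probed with Chrdl2 protein at 4 µg/mL for 1 h at 4 C; score merges 667 nm emission intensity with signal to noise over three replicate slides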
[8] = target: Concanavalin-A (Canavalia ensiformis) (UniProt P02866); assay: ConA small-molecule binders, primary screen, artefact control for SMM control protein annotation, biochemical, small-molecule microarray, Alexa647 label, 635 nm (AID 1127); details: ConA-A647 binding fluorescence, higher = more signal;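 also: z combines 667 nm emission intensity with signal-to-noise across three replicate slides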
[9] = anti-His antibody binders, primary screen, artefact control for SMM control protein annotation, biochemical, small-molecule microarray, 635 nm fluorescence (AID 1128); details: anti-His Alexa647 antibody binding, higher = more signal;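 also: score merges feature fluorescence with signal-to-noise for each printed compound spot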
[10] = system: Human papillomavirus type 1a E7 protein (residues 1-88); assay: HPV1a E7 small-molecule binders, primary screen, biochemical, small-molecule microarray, residues 1-88, 635 nm (AID 1129); details: small-molecule microarray binding, fluorescence 635 nm; higher = more signal
[11] = target: Focal adhesion kinase 1 (Homo sapiens) (UniProt Q05397); assay: small-molecule microarray binders of FAK, primary screen, biochemical, 635/667 nm fluorescence, BSA, DTT (AID 1130); details: PTK2 binding, 635 nm fluorescence, higher = more signal;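 also: composite of spot emission at 667 nm and signal to noise over triplicate slides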
[12] = system: Fibrinogen (Alexa647-labelled); assay: fibrinogen binders on compound microarrays, profiling panel, artefact control for SMM control-protein annotation, biochemical, small-molecule microarray, 635/667 nm fluorescence (AID 1131); details: fibrinogen-A647 binding fluorescence, higher = more signal;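 also: z-score merges 667 nm fluorescence with per-spot signal-to-noise over triplicate slides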
[13] = target: Follistatin (Homo sapiens) (UniProt P19883); assay: follistatin binders on small-molecule microarrays, primary screen, biochemical, small-molecule microarray, 635/667 nm fluorescence (AID 1132); details: FST binding, 635 nm fluorescence, higher = more signal
[14] = target: Fibroblast growth factor 2 (Homo sapiens) (UniProt P09038); assay: FGF2 binders on small-molecule microarrays, primary screen, biochemical, small-molecule microarray, 635/667 nm fluorescence (AID 1133); details: small-molecule microarray binding, FGF2, fluorescence 635/667; higher = more signal
[15] = mitochondrial membrane potential change in A549 cells, profiling panel, cell-based, JC-1 fluorescence, basal, 24 h, 100 nL (AID 1138); details: higher = more signal;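 also: A549 lung adenocarcinoma cells under basal conditions with no added stimulus; test concentration not given here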
Lefty1 = Lefty1 binders on small-molecule microarrays, primary screen, biochemical, small-molecule microarray, 635/667 nm fluorescence (AID 1139); details: small-molecule microarray binding, fluorescence 635/667; higher = more signal
[16] = system: wheat germ agglutinin (Triticum aestivum), Alexa647-labelled; assay: wheat germ agglutinin binders on compound microarrays, profiling panel, artefact control for SMM control-protein annotation, biochemical, small-molecule microarray, 635/667 nm fluorescence (AID 1140); details: WGA-A647 binding, 635 nm fluorescence, higher = more signal;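 also: score merges 667 nm feature emission with signal to noise over triplicate slides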
[17] = target: Luciferin 4-monooxygenase (Photinus pyralis) (UniProt P08659); assay: firefly luciferase enzyme inhibitors, primary screen, biochemical, luminescence, purified enzyme, 2006 set (AID 1141); details: SteadyGlo luminescence, 30 min, higher = more signal, called active from +8 up or from −8 down;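 also: cell-free assay with purified firefly luciferase at 100 ng per well in PBS; test concentration not given here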
Luciferin 4-monooxygenase (Photinus pyralis), sequence (P08659 whole entry, looked up): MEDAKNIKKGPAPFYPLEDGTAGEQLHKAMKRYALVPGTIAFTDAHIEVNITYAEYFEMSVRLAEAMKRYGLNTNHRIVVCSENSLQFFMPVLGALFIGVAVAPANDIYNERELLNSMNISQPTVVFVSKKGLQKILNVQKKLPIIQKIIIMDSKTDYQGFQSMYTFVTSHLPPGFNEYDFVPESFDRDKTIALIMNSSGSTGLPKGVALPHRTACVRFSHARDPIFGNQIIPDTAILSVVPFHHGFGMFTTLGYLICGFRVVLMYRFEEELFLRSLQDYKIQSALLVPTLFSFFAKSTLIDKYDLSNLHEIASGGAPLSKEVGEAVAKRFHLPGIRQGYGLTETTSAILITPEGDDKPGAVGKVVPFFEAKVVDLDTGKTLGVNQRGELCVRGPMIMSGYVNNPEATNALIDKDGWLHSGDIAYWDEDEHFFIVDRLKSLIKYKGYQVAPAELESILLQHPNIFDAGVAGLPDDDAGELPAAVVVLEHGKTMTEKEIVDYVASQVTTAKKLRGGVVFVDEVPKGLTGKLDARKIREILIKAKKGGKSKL

Concanavalin-A (Canavalia ensiformis), sequence (P02866 whole entry, looked up): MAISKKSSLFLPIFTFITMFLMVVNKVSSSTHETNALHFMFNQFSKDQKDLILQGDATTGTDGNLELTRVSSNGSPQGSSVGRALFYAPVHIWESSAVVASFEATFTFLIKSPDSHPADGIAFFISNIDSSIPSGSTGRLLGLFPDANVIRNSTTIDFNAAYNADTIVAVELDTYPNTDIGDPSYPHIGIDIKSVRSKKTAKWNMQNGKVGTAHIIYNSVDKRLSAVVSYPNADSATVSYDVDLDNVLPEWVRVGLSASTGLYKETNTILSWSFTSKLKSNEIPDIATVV
Focal adhesion kinase 1 (Homo sapiens), sequence (Q05397 whole entry, looked up): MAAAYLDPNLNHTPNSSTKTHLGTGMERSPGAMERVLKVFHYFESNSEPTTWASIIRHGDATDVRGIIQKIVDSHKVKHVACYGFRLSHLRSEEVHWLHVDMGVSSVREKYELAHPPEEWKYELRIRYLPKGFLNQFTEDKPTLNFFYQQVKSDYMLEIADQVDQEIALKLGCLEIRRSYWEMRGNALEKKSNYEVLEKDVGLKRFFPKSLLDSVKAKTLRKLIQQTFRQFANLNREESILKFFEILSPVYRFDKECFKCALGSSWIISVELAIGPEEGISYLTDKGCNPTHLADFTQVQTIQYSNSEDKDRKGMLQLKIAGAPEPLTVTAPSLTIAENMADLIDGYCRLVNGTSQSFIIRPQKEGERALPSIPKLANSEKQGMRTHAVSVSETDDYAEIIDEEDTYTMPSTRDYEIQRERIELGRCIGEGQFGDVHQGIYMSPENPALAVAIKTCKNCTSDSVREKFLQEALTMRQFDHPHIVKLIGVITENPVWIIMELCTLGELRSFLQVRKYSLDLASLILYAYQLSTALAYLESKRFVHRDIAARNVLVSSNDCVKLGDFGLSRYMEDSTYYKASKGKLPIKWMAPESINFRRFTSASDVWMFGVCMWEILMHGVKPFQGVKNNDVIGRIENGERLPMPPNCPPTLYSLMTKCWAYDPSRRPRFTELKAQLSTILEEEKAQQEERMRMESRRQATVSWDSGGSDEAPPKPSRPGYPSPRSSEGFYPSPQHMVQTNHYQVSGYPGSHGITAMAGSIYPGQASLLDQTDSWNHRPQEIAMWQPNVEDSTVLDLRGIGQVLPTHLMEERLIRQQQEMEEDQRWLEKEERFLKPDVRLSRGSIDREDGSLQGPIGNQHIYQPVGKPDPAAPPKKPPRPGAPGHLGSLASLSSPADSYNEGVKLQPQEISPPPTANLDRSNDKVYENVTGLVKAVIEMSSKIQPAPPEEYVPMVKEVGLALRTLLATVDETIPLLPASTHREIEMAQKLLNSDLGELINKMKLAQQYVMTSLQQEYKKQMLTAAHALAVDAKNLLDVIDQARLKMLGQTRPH
Follistatin (Homo sapiens), sequence (P19883 whole entry, looked up): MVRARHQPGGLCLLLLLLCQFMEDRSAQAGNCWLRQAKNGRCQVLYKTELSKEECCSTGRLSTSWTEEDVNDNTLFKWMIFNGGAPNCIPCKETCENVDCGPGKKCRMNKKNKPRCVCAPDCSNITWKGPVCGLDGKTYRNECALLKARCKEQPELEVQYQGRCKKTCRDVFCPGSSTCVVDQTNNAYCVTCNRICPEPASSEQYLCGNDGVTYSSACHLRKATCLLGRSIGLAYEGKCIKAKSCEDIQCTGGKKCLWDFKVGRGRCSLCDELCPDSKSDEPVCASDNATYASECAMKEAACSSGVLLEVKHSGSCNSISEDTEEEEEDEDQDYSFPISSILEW
Albumin (Bos taurus), sequence (P02769 whole entry, looked up): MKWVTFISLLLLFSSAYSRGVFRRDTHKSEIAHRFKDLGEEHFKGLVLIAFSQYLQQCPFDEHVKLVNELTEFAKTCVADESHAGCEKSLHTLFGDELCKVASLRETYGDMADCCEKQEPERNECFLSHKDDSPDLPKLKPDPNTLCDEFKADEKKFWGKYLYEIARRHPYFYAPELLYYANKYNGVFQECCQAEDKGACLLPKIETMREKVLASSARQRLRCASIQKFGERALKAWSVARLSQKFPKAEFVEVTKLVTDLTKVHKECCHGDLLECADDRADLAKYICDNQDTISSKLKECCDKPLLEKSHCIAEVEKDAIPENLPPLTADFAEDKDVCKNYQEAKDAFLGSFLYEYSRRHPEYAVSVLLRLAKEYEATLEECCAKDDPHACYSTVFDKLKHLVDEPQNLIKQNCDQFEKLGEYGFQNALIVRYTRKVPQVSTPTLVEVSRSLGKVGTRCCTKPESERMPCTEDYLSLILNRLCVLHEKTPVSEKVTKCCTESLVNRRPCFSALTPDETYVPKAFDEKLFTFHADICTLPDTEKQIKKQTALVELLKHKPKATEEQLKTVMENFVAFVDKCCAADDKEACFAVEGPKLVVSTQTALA
Fibroblast growth factor 2 (Homo sapiens), sequence (P09038 whole entry, looked up): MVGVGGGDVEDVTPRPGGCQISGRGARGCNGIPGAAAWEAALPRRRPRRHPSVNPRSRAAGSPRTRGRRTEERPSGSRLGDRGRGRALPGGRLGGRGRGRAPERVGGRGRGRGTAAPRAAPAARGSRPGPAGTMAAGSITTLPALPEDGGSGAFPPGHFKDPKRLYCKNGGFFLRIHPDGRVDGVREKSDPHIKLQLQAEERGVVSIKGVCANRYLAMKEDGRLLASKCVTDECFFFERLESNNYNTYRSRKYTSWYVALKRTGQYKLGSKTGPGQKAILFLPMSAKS

| Structure (SMILES) | composite z-score (Albumin (Bos taurus)) | composite Z-score [1] | composite z-score [2] | composite z-score [3] | composite z-score [4] | composite z-score [5] | composite z-score [6] | composite z-score (Sam68 (KHDRBS1)) | composite z-score [7] | composite z-score [8] | composite z-score [9] | composite z-score [10] | composite z-score [11] | composite z-score [12] | composite z-score [13] | composite z-score [14] | z-score [15] | composite z-score (Lefty1) | composite z-score [16] | z-score [17] |
| --- | --- | --- | --- | --- | --- | --- | --- | --- | --- | --- | --- | --- | --- | --- | --- | --- | --- | --- | --- | --- |
| O=C1OCCC=C[C@H]2OC34C=CCN(Cc5ccccc5)C(=O)[C@H]3N(CCCCCO)C(=O)[C@@H]4C12 (stereo not given in full) | 0.863 | 0.452 (inactive) | -0.28 | -0.173 | 0.763 | 2.1 | 0.743 | 0.954 | -1.32 | -0.262 | 0.206 | 0.702 | 1.95 | -1.44 | -0.618 | -1.16 | 0.758 | 0.475 | 0.809 | 0.0657 (inactive) |
| CC(=O)C1=CCC(c2ccccc2)N(S(=O)(=O)c2ccc(C)cc2)C1 (stereo not given) | 0.632 | -0.685 (inactive) | 0.101 | -0.0439 | 0.66 | 2.5 | 0.763 | 0.579 | 0.725 | 0.789 | 1.8 | 1.19 | 0.362 | 0.757 | 0.798 | -0.194 | -1.16 | 0.176 | 1.21 | 1.6 (inactive) |
| [N-]=[N+]=NCc1ccccc1C[C@]1(C(=O)NCCN2CCOCC2)N=C(c2ccc(OCCCO)cc2)O[C@H]1c1ccccc1N=[N+]=[N-] | 0.926 | 0.255 (inactive) | 0.356 | 0.253 | 0.599 | 2.62 | 0.645 | 1.29 | -0.509 | 1.16 | 0.853 | 1.25 | 0.669 | 0.989 | 0.714 | 0.0056 | 1.29 | -0.209 | 0.976 | -7.78 (inactive) |
| COc1ccc(C(O)C2C=CC3C(=O)N(c4ccccc4)C(=O)C3N2Nc2ccc([N+](=O)[O-])cc2)cc1OCc1ccccc1 (stereo not given) | 0.927 | -0.114 (inactive) | 1.33 | 0.708 | 0.591 | 1.53 | 1.22 | 1.16 | 0.471 | 1.14 | 1.71 | 1.2 | 0.315 | 0.995 | 0.508 | 0.156 | 0.41 | -0.29 | 1.45 | 1.42 (inactive) |
| C=CC[C@@]1(C(=O)O)N=C(c2ccc(OCCCO)cc2)O[C@@H]1c1ccccc1N=[N+]=[N-] | 0.851 | 0.544 (inactive) | 0.169 | 0.0828 | 0.513 | 2.03 | 0.906 | 1.09 | 0.52 | 0.247 | 1.06 | 0.811 | 0.235 | 0.987 | 1.1 | -0.168 | 0.117 | -0.504 | 1.36 | -12.9 (active) |
| COC(=O)[C@@]1(Cc2ccc(OC)cc2)[C@H]2c3cc(C(=O)N4CCCC4)n(Cc4cc(F)cc5c4OCOC5)c3C[C@H]2CN1C(=O)c1ccccc1 | 0.161 | -0.0345 (inactive) | 0.58 | 0.38 | 0.916 | 2.39 | -0.429 | -0.0061 | -0.974 | 0.693 | -0.642 | 1.2 | 0.993 | -0.18 | 0.0448 | -0.873 | 0.64 | -0.394 | 0.0908 | 0.0222 (inactive) |
| COCCOC(=O)N1C(=O)[C@@]2(c3cc(C#CCC(C(=O)OC)C(=O)OC)ccc31)[C@H](C(=O)N1CCCCCCC1)[C@H]1C(=O)O[C@H](c3ccccc3)[C@H](c3ccccc3)N1[C@@H]2c1ccc(OCCO)cc1 | 0.786 | 4.41 (inactive) | 1.61 | 0.738 | 0.643 | 3.78 | 1.06 | 1.3 | 1.53 | 1.15 | 0.887 | 1.25 | 1.97 | 0.965 | 1.49 | 1.62 | -1.49 | 1.65 | 1.6 | -0.0546 (inactive) |
| COCCOC(=O)N1C(=O)[C@@]2(c3cc(C#CC4(O)CCCCCC4)ccc31)[C@H](C(=O)N1CCCCCCC1)[C@H]1C(=O)O[C@H](c3ccccc3)[C@H](c3ccccc3)N1[C@@H]2c1ccccc1OCCO | 0.155 | 0.176 (inactive) | 0.922 | 0.191 | 0.452 | 2.83 | 0.542 | 1.33 | 1.09 | 0.827 | 1.24 | 1.22 | 0.808 | 0.832 | 1.42 | 1.11 | -1.04 | 0.955 | 1.39 | -0.969 (inactive) |
| CC(=O)NCCCC[C@@H]1NC(=O)[C@H]2C[C@@H](C(=O)NCCCCCC[N+](C)(C)C)[C@@H](c3cccc(OCCO)c3)N2C1=O | 0.0306 | 0.526 (inactive) | 0.15 | -0.106 | 0.607 | 1.19 | -0.165 | 1.04 | 1.45 | 0.904 | 0.627 | 0.614 | 0.207 | 0.77 | 1.4 | 1.9 | -1.12 | 1.39 | 0.656 | 0.692 (inactive) |
| C[C@H]1NC(=O)[C@H](Cc2ccccc2)NC(=O)[C@@]23C(=O)N[C@@H](Cc4ccccc4)C2[C@H](C)[C@@]2(C)O[C@H]2C3/C=C/C/C=C\CNC1=O (stereo not given in full) | -1.45 | 0.572 (inactive) | -0.15 | -0.118 | -0.0479 | -1.21 | 0.0584 | -1.69 | 0.417 | -1.44 | -0.708 | -1.27 | -0.261 | -1.75 | 0.275 | 0.0643 | 0.593 | -0.94 | -0.585 | -0.923 (inactive) |
